Here are results for 40 compounds from PubChem BioAssay (NCI).

The panel holds about 83,000 compounds, 20% with a hit somewhere; the sample as a whole holds those more often.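 Growth was measured after 48 h exposure to one concentration of compound in 96-well plates. Values under 10 count as active.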 A number with no mark means an inactive call. Calls of active or inactive are those of the source.

The test system of the test is SNB-75 CNS. The experiment in a line: NCI-60 one-dose screen, 48 h (100 = growth as untreated, 0 = no growth, -100 = all killed). The settings on record: 10 µM unless noted.
As for `Cc1cc2c(-c3nc4ccccc4n3C)c(O)c(O)cc2c(O)c1-c1c(C)cc2c(-c3nc4ccccc4n3C)c(O)c(O)cc2c1O`, the growth was 69%.
Under `COc1ccc2sc(-n3nc4nc5n(c(=O)c4c3N)-c3ccccc3Sc3ccccc3-5)nc2c1` stands 73.8%; under `CC(=O)Nc1ccc(C(=O)/C=C/c2ccc(N(C)C)cc2)cc1`, 99.7%; under `CCCC(=O)NNc1[nH]c(-c2ccc(OC)cc2)cc1C(=O)OCC`, 122%.
On to `O=C(/C(Br)=C/c1ccccc1)c1ccccc1`, for which the growth was 80.3%.
On to `C/C=C(/C)C(=O)OC1C=C(CO)C(=O)C(OC(=O)C(C)(O)C(C)Cl)C1C(C)C` (stereo not given), for which the growth is 20%.
Regarding `CC([C@H]1CC=C2C3CCC4=C[C@@H](N(C)C)CC[C@]4(C)C3CC[C@@]21C)N(C)C` (stereo not given in full), the growth is 32.4%.
Under `COc1ccc(/C=C2\SC(=O)N(Cc3cc(=O)oc4ccc(OC)cc34)C2=O)cc1` stands 74.3%; under `CCCCCCCCCCCCCCCC[n+]1cccc(C#N)c1`, 74.8%; under `COc1ccc2cnc(N)c(C#Cc3cc(C(=O)Nc4ccc(CN5CCN(C)CC5)c(C(F)(F)F)c4)cnc3C)c2c1`, -1.84% (active).
For the compound `CCCCCc1ccnc(CC(=O)c2ccc(OC)cc2)c1`, the growth was 85.7%.
For `CCCCCCCCCCCCCCCCCC1=NCCN1CS(=O)(=O)O` the value was 60.9%; for `COc1ccc(OC)c(Cn2cc3c(c2)-c2oncc2CC3)c1`, -1.67% (active).
Take `CC1Cc2cc(F)ccc2-n2cccc21` (stereo not given): the growth was 96.1%.
For `CC/C(=N\Nc1nc2ccccc2n1C)c1ccccn1`, the growth is 19.5%.
As for `O=C(CN1C(=O)NC(c2ccccc2)(c2ccccc2)C1=O)c1ccc(N2CCCC2)cc1`, the growth was 77.8%.
Regarding `COc1ccc(-c2nc(N)n(C(=S)Nc3ccccc3)n2)cc1`, the growth is 70%.
For `Cc1sc(NC(=O)c2ccc(C(C)(C)C)cc2)c(C(=O)O)c1C` the value was 85.5%.
Under `C#CCCCCCCC[C@@H]1OC(=O)[C@H]([C@@H](C)CC)NC(=O)[C@H]([C@@H](C)CC)NC(=O)CC(=O)[C@@H]1C` stands 76.1%; under `CCOC1=C(Cl)C(=O)C(OCC)=C(Cl)C1=O`, 93.3%.
For `Cc1ccc(CC(=O)O)c(C)c1` the value was 92.1%.
As for `O=C1C(=O)c2ccccc2C(O)=C1CCCc1ccc(Oc2ccccc2)cc1`, the growth is 71.2%.
Regarding `CCOc1ccc2nc3ccc(Cl)cc3nc2c1`, the growth was 108%.
For `CC[n+]1c(C)ccc2cc(C)ccc21`, the growth was 83.7%.
Turning to `COC(=O)/C(Br)=C/c1c[nH]c2ccc(Br)cc12`, the growth is 90.1%.
As to `CC(=O)c1ccc2c(c1)c1ccccc1n2C`, the growth was 82.5%.
As to `Cc1ccc([C@@H]2C[C@H](O)Cc3ccccc3N2)s1`, the growth is 98.4%.
Turning to `COC(=O)/C=C/c1cc(O)c2oc(-c3ccc(O)c(O)c3)c(C(=O)OC)c2c1`, the growth is 7.74% (active).
For the compound `CCc1c(C)c2ccc(OCC(=O)N=Nc3c(O)[nH]c4ccccc34)c(C)c2oc1=O`, the growth is 30.7%.
Under `CC1=C(C)C[C@]2(C(=O)O[C@H]3CCCC[C@@H]32)[S@](=O)C1` stands 98.4%; under `CCOC(=O)C1=NN(c2ccccc2)C2=NC(=O)/C(=C\c3cn(-c4ccccc4)nc3-c3cc4ccccc4o3)C(=O)N12`, 94.7%.
Turning to `COc1cc2c(/C=C3\C(=O)Nc4ccc(Br)cc43)c(Cl)n(C)c2cc1C`, the growth was 31.6%.
Regarding `COc1cc2c(cc1OC)C(Cc1cc(OC)c(OC)cc1[N+](=O)[O-])=NCC2`, the growth was 88.2%.
Consider `COc1ccc(-c2nc(SCC(C)C)nc(Nc3ccc([N+](=O)[O-])cc3)c2C#N)cc1`, for which the growth was 88.1%.
On to `O=C(/C=C/c1c[nH]c2ccccc12)c1cc2ccccc2o1`, for which the growth was 92%.
For `O=C(CBr)OCc1ccc([N+](=O)[O-])o1` the value was 91.4%; for `C/C=C(/C)C(=O)OC1C=C(CO)C(=O)C(OC(=O)C2(C)OC2C)C1C(C)C` (stereo not given), 23.6%.
In the case of `O=C(Nc1ccc(Cl)c(Cl)c1)O/N=C\c1c(Cl)ccc([N+](=O)[O-])c1Cl`, the growth is 16.9%.
In the case of `Oc1ccc(CN(Cc2ccc(C(F)(F)F)cc2)Cc2ccc(O)c3ncccc23)c2cccnc12`, the growth was 33.5%.
Take `COc1cc(-c2nc(/C=C3/C(=O)Nc4ccccc43)c3ccccn23)cc(OC)c1OC`: the growth was 106%.
